Measurements: ChEMBL document CHEMBL3988442, “University of Dundee, Small-Polar-MMV Screening Library” (2021)
Among all 48,000 compounds or so, about 13,000 (27%) showed an effect of 50% or more. The list shows a part of the results.

These molecules were tested on Wolbachia pipientis (assay: Anti-Wolbachia Cell-Based Screen). Conditions: 5 µM.
Format: functional
Parameters: scale not given: in the data most compounds retested in dose-response had high values

First: O=C(NC1CC1)N1CC[C@H]2[C@H]1CCN2c1nncs1.O=C(O)C(F)(F)F
Second: O=C(O)C(F)(F)F.O=C(c1ccco1)N1CCCC2(CCN(c3nncs3)C2)C1 (stereo unspecified)
The “Percent Effect” value of the first is lower: 6.883% for the first, 102.9% for the second.

Compared with `CCN(Cc1ccc2c(c1)OCCO2)C(=O)NC(C)Cn1ccnc1` (stereo unspecified), `CCC(=O)Nc1ccc2c(c1)CN(C(=O)c1ccco1)CC2` is higher in “Percent Effect” value: 1.976% for the first, 20.51% for the second.

Compared with `CCOc1ccc(NC(=O)c2cc3c([nH]c2=O)CCC3)cc1`, `CCOC(=O)c1ccc(NC(=O)c2cc3c([nH]c2=O)CCCC3)cc1` is lower in “Percent Effect” value: 108.3% for the first, -8.889% for the second.

First: CCOc1ccc(NC(=O)c2cnc(N3CCCC3)nc2C)cc1
Second: O=C(NCC1CC1)c1cc(Br)cnc1N1CCCCC1
The “Percent Effect” value of the first is lower: 17.2% for the first, 74.44% for the second.

Going from `Cc1ncsc1CN1C[C@@H]2COC[C@]2(C(=O)NC(C)C)C1.O=C(O)C(F)(F)F` to `CC(C)N1CCOCC2(CN(Cc3nccs3)CCO2)C1.O=C(O)C(F)(F)F.O=C(O)C(F)(F)F` (stereo unspecified), the “Percent Effect” value rises from -19.77% to 13.74%.

First: CCCc1nc(C)c(C(=O)Nc2cccc(C)n2)s1
Second: Cc1cccc(NC(=O)c2sc(C)nc2C)n1
The “Percent Effect” value of the first is lower: 125.8% for the first, 165.1% for the second.

Going from `CCCc1nc(C)c(C(=O)NS(=O)(=O)c2cccnc2)s1` to `CCCc1nc(C)c(C(=O)NCc2ccc(C)n2C)s1`, the “Percent Effect” value rises from -11.93% to 17.26%.

First: Cc1nc(C)c(C(=O)Nc2cc(N3CCC(C)CC3)ncn2)s1
Second: Cc1nc(C)c(C(=O)NCCNC(=O)Cc2cccc(F)c2)s1
The “Percent Effect” value of the first is higher: 1.923% for the first, -2.44% for the second.

First: COCC(O)CN(C)C(=O)c1cccc(-c2csc(C)n2)c1 (stereo unspecified)
Second: COc1ccc(N(C(=O)Cc2ccc(C)nc2)C(C)C)cc1F
The “Percent Effect” value of the first is higher: -1.754% for the first, -2.597% for the second.

Compared with `CCn1nc(C)c(CCn2ccnc2-c2cc3n(n2)CCNC3)c1C`, `CCCc1nc(C)cc(N2CCC3(CCC(=O)N(CCOC)C3)CC2)n1` is lower in “Percent Effect” value: 7.532% for the first, 0.7545% for the second.

Compared with `Cc1ccc(CC(=O)Nc2cc(C(C)C)n[nH]2)cn1`, `Cc1ccc(C(=O)Nc2cc(C(C)C)n[nH]2)cn1` is lower in “Percent Effect” value: 129.4% for the first, -1.048% for the second.

First: Cc1cc(NC(=O)c2ccc(N3CCOCC3)cc2)[nH]n1
Second: Cc1cc(NC(=O)c2ccc(N3CCOCC3)c(C)c2)[nH]n1
The “Percent Effect” value of the first is lower: -12.35% for the first, 7.693% for the second.

Compared with `Cc1ccc(CC(=O)NCC(O)c2ccc(Cl)cc2Cl)cn1` (stereo unspecified), `Cc1nnsc1C(=O)NCc1cccnc1N(C)Cc1ccccc1` is higher in “Percent Effect” value: -14.52% for the first, -7.662% for the second.

Compared with `CC(C)c1cc(NC(=O)c2ccc(NC3CC3)nc2)[nH]n1`, `CC(C)c1cc(NC(=O)c2cccnc2)[nH]n1` is higher in “Percent Effect” value: -1.016% for the first, 108.7% for the second.

Going from `CC(C)c1cc(NC(=O)c2ccc([S+]([O-])C(C)C)cc2)[nH]n1` (stereo unspecified) to `CC(C)c1cc(NC(=O)c2ccc(C(=O)NC(C)(C)C)cc2)[nH]n1`, the “Percent Effect” value falls from 112.1% to -2.024%.

Compared with `CC(C)c1cc(NC(=O)c2ccncc2)[nH]n1`, `Cc1nn(C(C)C)c(C)c1NC(=O)c1ccncc1` is lower in “Percent Effect” value: 102.9% for the first, 7.79% for the second.

First: Cc1cccc(NCCOc2cccc(C#N)c2)c1C(N)=O
Second: CC(C)c1nnc2n1CCN(C(=O)c1cccc(OCC(N)=O)c1)C2
The “Percent Effect” value of the first is lower: -11.96% for the first, -10.94% for the second.

First: Cc1cc(C)n(Cc2cccc(C(=O)N(CCC#N)CCC#N)c2)n1
Second: Cc1ccc2c(n1)N(CCN(C)C)CCN(C(=O)c1ccco1)C2
The “Percent Effect” value of the first is lower: -7.761% for the first, 15.51% for the second.

First: CC(C)c1cc(NCC2(Cn3cccn3)CC2)nc(N)n1
Second: CCN1CCCC1(C)c1nc(C)cc(N)n1 (stereo unspecified)
The “Percent Effect” value of the first is lower: 7.043% for the first, 113.3% for the second.

Going from `CN(C)CCCN(C)C1CCN(c2cccc(-c3cscn3)c2)CC1` to `CNc1ncc(CN(C)C(=O)c2cccc(CC3CCNCC3)c2)cn1`, the “Percent Effect” value falls from 6.682% to 3.587%.

Compared with `O=C(NC1CC1)c1cnc(-c2noc3cc(N4CCCCC4)ccc23)s1`, `O=C(NC1CCCCC1)c1cc(Br)cnc1N1CCCCC1` is higher in “Percent Effect” value: -8.879% for the first, 116.3% for the second.

First: O=C(NCC1CCCCC1)c1nnn(-c2ccc(Br)cc2)n1
Second: O=C(NC[C@@H]1CCCO1)c1cc(Br)cnc1N1CCCCC1
The “Percent Effect” value of the first is lower: -0.9526% for the first, 112.6% for the second.

First: O=C(c1cnc(NCC2CCCO2)c(Cl)c1)N1CCOCC1 (stereo unspecified)
Second: O=C(c1cnc(NCC2CCCO2)c(Cl)c1)N1CCCCC1 (stereo unspecified)
The “Percent Effect” value of the first is lower: 2.383% for the first, 21.16% for the second.

Compared with `COc1ccc(Br)c(C(=O)NCC2CCN(S(=O)(=O)C3CC3)CC2)c1`, `COc1ccc(-c2ccc(C(=O)NS(C)(=O)=O)c(F)c2)c(F)c1` is higher in “Percent Effect” value: -4.78% for the first, 2.644% for the second.

Compared with `O=C(NC1CCN(c2ncccn2)CC1)c1cc2c(cc1O)CCCC2`, `O=C(CSCC1CC1)N1CCCC(c2nccn2Cc2ccccn2)C1` (stereo unspecified) is lower in “Percent Effect” value: 1.017% for the first, -4.276% for the second.

Going from `Cc1ccc([C@@H]2CN(C(=O)c3cc(C)no3)C[C@H]2NC(=O)C2CC2)cc1` to `CC(=O)Nc1ccc2c(c1)CN(C(=O)c1ccco1)CC2`, the “Percent Effect” value rises from -6.322% to 113.8%.

First: Cc1cc(C)c(CCNC(=O)CN2CCCN(C(N)=O)CC2)c(C)c1
Second: Cc1ccc(NC(=O)NCC2(N3CCOCC3)CCSC2)c(C)c1 (stereo unspecified)
The “Percent Effect” value of the first is higher: 7.662% for the first, -11.49% for the second.

First: CC(SCCNS(=O)(=O)c1cnn(C)c1)c1cccs1 (stereo unspecified)
Second: CNS(=O)(=O)c1cccc(CNCc2ccsc2)c1
The “Percent Effect” value of the first is higher: 10.16% for the first, 4.811% for the second.

Going from `CCc1c(C(=O)N2CCOC(C)(C)C2)cnn1-c1ccccn1` to `Cc1cnc(N2CC3(CCN(C(=O)c4ccoc4)C3)C2)nc1`, the “Percent Effect” value falls from 19.62% to -4.182%.

Compared with `COc1cccc2c1N(CC(=O)Nc1ccc(Br)cn1)CCC2`, `COCC(=O)Nc1ccc2c(c1)CN(C(=O)c1ccco1)CC2` is higher in “Percent Effect” value: -18.77% for the first, 105.1% for the second.

First: Cc1cnc(NC2CCc3c(ccc(=O)n3C)C2)nc1 (stereo unspecified)
Second: CCc1cnc(NC2CCc3c(ccc(=O)n3C)C2)nc1 (stereo unspecified)
The “Percent Effect” value of the first is higher: 9.132% for the first, -4.602% for the second.

Going from `CCn1c2c(ccc1=O)CC(NCc1cnn(C)c1)CC2` (stereo unspecified) to `Cn1cc(CNC2CCc3c(ccc(=O)n3C)C2)cn1` (stereo unspecified), the “Percent Effect” value falls from 111.7% to 106.3%.

Going from `CN(C)C(=O)Cn1c2c(ccc1=O)CC(NCc1cccnc1)CC2` (stereo unspecified) to `O=c1ccc2c(n1Cc1cccnc1)CCC(NCc1cccnc1)C2` (stereo unspecified), the “Percent Effect” value rises from -16.54% to -5.878%.

Going from `Cc1cnc(NC2CCc3c(ccc(=O)n3CC3CC3)C2)nc1` (stereo unspecified) to `COCCn1c2c(ccc1=O)CC(NCc1cnn(C)c1)CC2` (stereo unspecified), the “Percent Effect” value rises from -5.786% to 90.26%.

Going from `COCCn1c2c(ccc1=O)CC(NC(=O)c1cscn1)CC2` (stereo unspecified) to `Cc1n[nH]cc1CNc1ccc2c(c1)CN(C(=O)OC(C)(C)C)CC2`, the “Percent Effect” value rises from -30.94% to -19.63%.

Going from `Cn1cc(-c2csc(CN3CCOCC3)n2)cn1` to `O=C(c1ccco1)N1CCO[C@@H]2CN(c3ncc(F)cn3)CC[C@@H]2C1`, the “Percent Effect” value rises from -11.66% to -7.545%.

First: N#Cc1ccccc1C(=O)N1C[C@@H](CN2CCCCC2)[C@@H](CO)C1
Second: O=C(Nc1ccccc1)[C@H]1O[C@H](CCN2CCCCC2)CC[C@@H]1O
The “Percent Effect” value of the first is higher: -9.135% for the first, -9.518% for the second.

Compared with `CC(C)(C)OC(=O)NC1(c2noc(-c3ccoc3)n2)CCC1`, `O=C(c1ccoc1)N1CCC2(CCCN(c3ncc(F)cn3)C2)C1` (stereo unspecified) is higher in “Percent Effect” value: -12.02% for the first, 105.6% for the second.

Going from `CC1(C)CC(N2Cc3nc(N)ncc3C2=O)CC(C)(C)N1` to `COCCN1CCCC1(C)c1nc(C)cc(N)n1` (stereo unspecified), the “Percent Effect” value rises from -10.52% to 125.2%.

Compared with `CO[C@@H]1CCN(Cc2nccs2)C[C@@H]1Cc1cccc(C)c1.O=C(O)C(F)(F)F`, `CO[C@@H]1CCN(c2nnc(C)s2)C[C@@H]1Cc1cccc(C)c1.O=C(O)C(F)(F)F` is higher in “Percent Effect” value: -16.54% for the first, 98.33% for the second.

Compared with `Cc1cccc(CO[C@H]2CN(c3nnc(C)s3)[C@@H]3CCCO[C@H]23)n1.O=C(O)C(F)(F)F.O=C(O)C(F)(F)F`, `CO[C@H]1CCN(c2nnc(C)s2)C[C@@H]1Cc1cccc(C)c1.O=C(O)C(F)(F)F` is higher in “Percent Effect” value: -4.881% for the first, 71.03% for the second.

Compared with `CCc1nc2c(N3CCC4(CC3)CC(=O)N(CC)C4)ncnc2o1`, `CCCc1nc(C)cc(N2CCC3(CCC(=O)N(CCO)C3)CC2)n1` is higher in “Percent Effect” value: -6.459% for the first, 3.34% for the second.

Compared with `CC(=O)N1CCC2(CCN(C(=O)c3ccc(C)c(C(F)(F)F)c3)CC2)C1`, `O=C(O)C(F)(F)F.O=C(c1ccccn1)N1CCC2(CCCN(c3nncs3)C2)C1` (stereo unspecified) is lower in “Percent Effect” value: 5.655% for the first, -19.65% for the second.

First: Cn1c(=O)oc2ccc(NC(=O)N3CCc4ccccc4C3)cc21
Second: Cc1ccccc1CS(=O)(=O)CC(=O)N(C)Cc1ccccc1
The “Percent Effect” value of the first is higher: 3.021% for the first, -7.305% for the second.

Compared with `CCc1noc(CC)c1CNC(=O)Nc1ccc2[nH]nnc2c1`, `CCCNC(=O)CCC(=O)Nc1ccc(-n2cncn2)c(F)c1` is lower in “Percent Effect” value: 5.627% for the first, -8.923% for the second.

First: Cc1cc(S(=O)(=O)Nc2onc(C)c2C)c(C)s1
Second: Cc1cc(C)nc(C2(C)CCCN2CCO)n1 (stereo unspecified)
The “Percent Effect” value of the first is lower: -1.825% for the first, 123.6% for the second.

First: COCCN1CCCC12CCCN(c1nncs1)C2 (stereo unspecified)
Second: CC(=O)N1CCCC2(CCN(c3nncs3)C2)C1 (stereo unspecified)
The “Percent Effect” value of the first is higher: 14.36% for the first, -12.49% for the second.

Going from `Cc1cc(N2CCC3(CCC(=O)N(CCO)C3)CC2)nc(N(C)C)n1` to `O=C(c1ccco1)N1CCC2(CCCN(c3ncc(F)cn3)C2)C1` (stereo unspecified), the “Percent Effect” value rises from 21.48% to 95.74%.

Compared with `O=C(CCO)N1CCOC2(CCCN(C(=O)c3ccco3)C2)C1` (stereo unspecified), `O=C(c1ccco1)N1CCCC2(C1)CN(c1nncs1)CCO2` (stereo unspecified) is higher in “Percent Effect” value: -2.214% for the first, 86.33% for the second.

Compared with `O=C(c1ccco1)N1CCCC2(CN(Cc3ccoc3)CCO2)C1` (stereo unspecified), `O=C(c1ccco1)N1CCC2(CCOC2)C1` (stereo unspecified) is higher in “Percent Effect” value: -2.684% for the first, 5.675% for the second.

For `O=C(c1ccoc1)N1CCC2(C1)CN(c1ncc(F)cn1)C2`, the “Percent Effect” value was 0.03212%.
